In the supplement of paper PMC4723716:

System: Plasmodium falciparum NF54 gametocytes
Experiment: viability index relative to DMSO control (fraction); higher = less gametocyte killing
Details: 12.5 µM, incubation time: 72 h
Outline: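 P. falciparum NF54 gametocytes at stages I–V were treated with compound at 12.5 µM for 72 hr at 37°C under low oxygen in serum-containing medium (0.50% gametocytemia, 1.25% hematocrit), then stained with MitoTracker Red CMXRos and imaged in serum-free medium containing 500 nM dye. The viability index is the gametocyte particle count divided by the plate mean of solvent-only wells.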

[1] = gametocyte stage: Stage I viability index
[2] = gametocyte stage: Stage II viability index
[3] = gametocyte stage: Stage III viability index
[4] = gametocyte stage: Stage IV viability index
[5] = gametocyte stage: Stage V viability index

Compound | viability index [1] | viability index [2] | viability index [3] | viability index [4] | viability index [5]
COc1ccc(C2N(C)c3ccccc3N2C)cc1 | 0.939 | 0.93 | 1.01 | 0.964 | 1.07
CNCCCNc1ccnc2cc(Cl)ccc12 | 0.0398 | 0.291 | 0.704 | 0.875 | 0.747
CCOc1ccc(C=Cc2nc(=O)c3ccccc3o2)cc1 | 0.549 | 0.836 | 0.85 | 0.805 | 0.67
Cc1cc(N(C)C)nc(Nc2ccc(NC(=O)Nc3ccccc3)cc2)n1 | 0.00262 | 0.0266 | 0.138 | 0.0285 | 0
CCOC(=O)c1c(C)n(-c2ccccc2)c2ccc(OC(=O)c3cc(OC)c(OC)c(OC)c3)cc12 | 1.05 | 0.724 | 0.947 | 0.987 | 1.05
COc1cccc(C(=O)Nc2ccc(-c3nc4ccccc4[nH]3)cc2)c1 | 0.295 | 0.595 | 0.852 | 1.03 | 0.883
CC(C)c1ccc(CNCC(O)c2ccccc2)cc1 (stereo not given) | 0.032 | 0.118 | 0.492 | 0.568 | 0.648
Cc1ccccc1OCCSc1nc2ccc(NC(=O)c3cccs3)cc2s1 | 1.13 | 0.918 | 1.08 | 0.927 | 1.27
N#Cc1nc(Cc2cccc3ccccc23)oc1N1CCN(C(c2ccccc2)c2ccccc2)CC1 | 1.12 | 0.93 | 1.23 | 0.968 | 1.16
CCN(CC)CCNc1ncnc2c1[nH]c1ccc(Br)cc12 | 0.0398 | 0.36 | 0.635 | 0.641 | 0.396
CN1CCN(c2ncnc3c2[nH]c2ccc(Cl)cc23)CC1 | 0.263 | 0.577 | 0.92 | 1.04 | 0.935
Cc1ccc(N2C(=O)C3C(C2=O)C2(c4ccccc4)C(=O)C3(c3ccccc3)C(c3ccccc3)=C2c2ccccc2)cc1 (stereo not given) | 0.733 | 0.916 | 1.14 | 1.03 | 1.01
COc1cc2c(cc1OC)C1=NNC(=O)C1=NC(C)(C)C2 | 0.00884 | 0.0058 | 0.0707 | 0.109 | 0.011
CC1CCN(Cc2ccc(NC(=O)c3cc4ccc5cccnc5c4[nH]3)cc2)CC1 | 0.265 | 0.505 | 0.902 | 0.954 | 0.769
COc1cc(C(=O)Nc2nc3c(cc4c5c(cccc53)CC4)s2)cc(OC)c1OC | 0.18 | 0.5 | 1.04 | 0.775 | 0.818
COc1ccc2c(c1)OC(O)(C(F)(F)C(F)(F)F)CC2=O (stereo not given) | 0.676 | 0.929 | 1.15 | 0.97 | 1.11
O=C(Nc1ccc(C23CC4CC(CC(c5ccccc5)(C4)C2)C3)cc1)c1cccs1 | 0.939 | 0.824 | 0.986 | 0.744 | 1.14
OC1CCCCC1C1(NC(=S)Nc2ccccc2)CCCCC1 (stereo not given) | 0.24 | 0.184 | 0.0868 | 0.108 | 0.247
CC1CN(C(=O)c2sc3ccccc3c2Cl)CC(C)O1 (stereo not given) | 0.768 | 0.756 | 0.97 | 0.912 | 0.989
CN1CCN(c2nc(Nc3ccc(O)cc3)nc3ccccc23)CC1 | 0.0262 | 0.247 | 0.796 | 0.927 | 0.74

Compound | viability index [1] | viability index [2] | viability index [3] | viability index [4] | viability index [5]
CCOC(=O)c1cnc2ccc(OC)cc2c1Nc1ccc(N2CCN(C)CC2)cc1 | 0.0953 | 0.479 | 0.931 | 0.842 | 0.779
CSC1=NC(=Nc2c(C)cccc2C)C2(CCC(C(C)(C)C)CC2)N1c1ccc(Cl)cc1 (stereo not given) | 0.646 | 0.816 | 0.928 | 0.994 | 0.835
COc1ccc(-c2nonc2NC(=O)c2cccc(Cl)c2)cc1OC | 0.27 | 0.207 | 0.505 | 0.684 | 0.187
CCOC(=O)c1cn(CC)c2cc(N3CCCCC3)c(F)cc2c1=O | 0.592 | 0.9 | 0.81 | 0.769 | 0.791
COc1ccccc1C(=O)ON=C(N)Cc1cccc2ccccc12 | 0.0446 | 0.121 | 0.299 | 0.373 | 0.195
Cc1cc(NC(=O)C2c3ccccc3C(=O)N(CC(C)C)C2c2cccs2)no1 (stereo not given) | 0.0387 | 0.0193 | 0.0636 | 0.188 | 0.0879
CC(C)(C)CC(C)(C)NCC(O)COc1ccc2c(c1)CCC2 (stereo not given) | 0.221 | 0.273 | 0.615 | 0.666 | 0.462
CCOC(=O)c1cnc2c(C)cc(C)cc2c1Nc1ccc(OC)c(OC)c1 | 1.09 | 0.998 | 1.19 | 0.845 | 0.978
Clc1ccc2[nH]c3c(NCCCN4CCOCC4)ncnc3c2c1 | 0.0298 | 0.444 | 0.979 | 0.918 | 0.813
FC(F)(F)c1ccc(Nc2nnnc3ccccc23)cc1 | 0.604 | 0.736 | 0.921 | 0.72 | 0.868
COc1ccc(NC(=O)C2c3ccccc3C(=O)N(CC(C)C)C2c2cccs2)cc1 (stereo not given) | 0.0343 | 0.0087 | 0.0354 | 0.216 | 0.0549
Cc1cc(Nc2ccc(C)c(Cl)c2)n2nc(C(F)(F)F)nc2n1 | 0.881 | 1.23 | 0.983 | 1.08 | 0.945
CCC(C)NCC(O)(c1ccc(Cl)cc1)c1ccc(Cl)cc1 (stereo not given) | 0.0354 | 0.0657 | 0.378 | 0.584 | 0.615
OC(CNC1CCCCC1)Cn1c2ccc(I)cc2c2cc(I)ccc21 (stereo not given) | 0.116 | 0.0916 | 0.122 | 0.168 | 0.13
COc1ccc(C2NCCc3c2[nH]c2ccccc32)cc1CN1CCN(c2ccc(F)cc2)CC1 (stereo not given) | 0.0297 | 0.0183 | 0.0204 | 0.0222 | 0.0519
CCN(CC)CCNc1ccnc2cc(Cl)ccc12 | 0.0376 | 0.295 | 0.789 | 0.726 | 0.626
CN1CCN(c2ccc(Nc3c4ccccc4nc4ccccc34)cc2)CC1 | 0.0453 | 0.0029 | 0.0523 | 0.146 | 0.121
COc1cc(C(=O)Nc2ccc(-c3nc4ccccc4[nH]3)cc2)cc(OC)c1OC | 0.0918 | 0.595 | 1.01 | 0.968 | 0.701
COc1ccc(-c2nc(NC(=O)CS(=O)(=O)c3ccc(F)cc3)sc2C)cc1 | 0.307 | 0.564 | 1.11 | 0.888 | 0.978
O=C(Nc1ccc(CN2CCOCC2)cc1)c1ccc(-c2ccc(Br)cc2)o1 | 0.141 | 0.543 | 0.926 | 0.787 | 1.16

Compound | viability index [1] | viability index [2] | viability index [3] | viability index [4] | viability index [5]
COc1ccc2nc(C)cc(Nc3ccc(Cl)cc3)c2c1 | 0.243 | 0.525 | 0.994 | 1.05 | 0.692
COc1ccc2c(c1OC)C(=O)N1c3ccccc3N=C(c3ccc(C)cc3)CC21 (stereo not given) | 0.899 | 0.674 | 0.951 | 0.94 | 0.987
O=C(Nc1nc(-c2ccccn2)cs1)c1ccccc1Br | 0.0807 | 0.13 | 0.147 | 0.158 | 0.0989
Cn1c(=O)c2cc(C(=O)NCCCN3CCCCCC3)sc2c2ccccc21 | 1.01 | 0.857 | 0.926 | 0.957 | 0.725
O=C(NC1CCN(Cc2ccccc2)CC1)c1cc(-c2ccncc2)nc2ccc(Cl)cc12 | 0.601 | 0.662 | 1.08 | 0.994 | 0.791
c1ccc2cc3c(Nc4ccc(N5CCOCC5)cc4)ccnc3cc2c1 | 0.0685 | 0.499 | 0.779 | 1.02 | 1.19
O=C(Nc1ccc(-c2nc3cc4ccccc4cc3[nH]2)cc1)c1cccc(Br)c1 | 0.028 | 0.421 | 0.851 | 0.873 | 0.909
CCOc1ccc(CN2CCN(CC(O)COc3ccc(OCC(O)CN4CCN(Cc5ccc(OCC)cc5)CC4)cc3)CC2)cc1 (stereo not given) | 0.076 | 0.114 | 0.133 | 0.104 | 0.0519
COc1cccc(Nc2nc(NCCO)c3ccccc3n2)c1 | 0.134 | 0.581 | 0.728 | 0.854 | 0.538
Cc1c(C)n(Cc2ccc(F)cc2)c2ccc(C(=O)NCc3ccco3)cc12 | 0.478 | 0.756 | 0.932 | 0.827 | 1
OC(CNC1CCCC1)Cn1c2ccccc2c2ccccc21 (stereo not given) | 0.0475 | 0.0783 | 0.181 | 0.286 | 0.22
O=C(NCc1ccco1)C1CCN(S(=O)(=O)c2ccc(Cl)cc2)CC1 | 0.568 | 0.802 | 1.03 | 0.942 | 1.23
OC(CNC1CCCCC1)Cn1c2ccccc2c2ccccc21 (stereo not given) | 0.0354 | 0.0493 | 0.178 | 0.277 | 0.198
COc1cc(SC)ccc1C(=O)N1CCCC(C)C1 (stereo not given) | 0.982 | 0.96 | 1.17 | 1.16 | 1.18
CC(O)(c1ccc(Cl)cc1)C(CN1CCCCC1)c1ccccc1 (stereo not given) | 0.115 | 0.32 | 0.809 | 0.818 | 0.802
COc1ccc(Nc2nc(NN=Cc3ccc(O)cc3)nc(Nc3ccc([N+](=O)[O-])cc3)n2)cc1 | 0.00437 | 0.05 | 0.233 | 0.142 | 0
CCCCc1ccc(NS(=O)(=O)c2cc3c4c(c2)CCN4C(=O)CC3)cc1 | 0.98 | 0.982 | 0.992 | 1.12 | 1.07
Cc1ccc(CSCc2ccc(C(=O)NC3CC3)o2)cc1 | 0.678 | 0.965 | 1.07 | 0.924 | 0.978
Cn1c(C(=O)c2cccc3ccccc23)nc2ccccc21 | 0.681 | 0.95 | 1.14 | 1.01 | 0.74
Cc1ccc(C)c(Cn2c(N3CCC(C(=O)NCc4cccs4)CC3)nc3ccccc32)c1 | 0.741 | 0.378 | 0.438 | 0.342 | 0.221
